We go through eight compounds from PubChem BioAssay (Tox21).

Experiment [1] in a line: qHTS assay to identify small molecule agonists of the AP-1 signaling pathway - cell viability counter screen (AID 1159525; calls by dose curve; further: nearly all actives have a fitted effect of over 55% in size; further: potency means the concentration at half of the fitted maximal effect). The essentials: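 AP-1-bla ME-180 cells in Opti-MEM with 0.5% dialyzed FBS, compound exposure 5 h at 37 C in 15-point titration. Viability read in the same wells as ATP content by CellTiter-Glo luminescence, normalised to tetra-n-octylammonium bromide and DMSO controls.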

Experiment [2] in a line: qHTS RealTime-Glo MT Cell Viability Assay in HepG2 cells - 40 hour (AID 1224870). Further: nearly all actives have a fitted effect of over 50% in size. Further: potency means the concentration at half of the fitted maximal effect. On activity change, negative = cytotoxic: on the % scale 0 is the no-effect control and ±100 the full control effect. The method in brief: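 HepG2 cells (600/well) mixed with RealTime-Glo MT reagent, settled 5 h at 37 C/5% CO2 before compound addition. Nonlytic NanoLuc luminescence from viable-cell prosubstrate reduction read repeatedly during 40 h treatment at 37 C.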
Experiment [3] in a line: A CellTox Green Cytotoxicity Assay to monitor cytotoxicity in HEK293 cells - 40 hour (AID 1224871). Further: nearly all actives have a fitted effect of over 45% in size. Further: potency means the concentration at half of the fitted maximal effect. On cytotoxicity increase: on the % scale 0 is the no-effect control and ±100 the full control effect. The method in brief:
(§1)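 Cytotoxicity was tracked continuously in HEK293 cells by a DNA-binding dye excluded from viable cells. Compounds were transferred in DMSO 5 h after seeding; fluorescence was recorded at intervals up to 40 h.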

The nature of experiment [4]: qHTS RealTime-Glo MT Cell Viability Assay in HEK293 cells - 40 hour (AID 1224874). Further: nearly all actives have a fitted effect of over 50% in size. Further: potency means the concentration at half of the fitted maximal effect. On max response: on the % scale 0 is the no-effect control and ±100 the full control effect. The following applies: RealTime-Glo luminescence; max response: hits give low values. The method in brief:
(§2)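 Nonlytic bioluminescent viability monitoring. HEK293 at 600 cells/well with reagent; 5 h settle; compound transfer by pintool; plates held at 37 C and read at set time points.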

Experiment [5] can be described thus: A CellTox Green Cytotoxicity Assay to monitor cytotoxicity in HepG2 cells - 16 hour (AID 1224876). Further: nearly all actives have a fitted effect of over 45% in size. Further: potency means the concentration at half of the fitted maximal effect. The essentials:
(§3)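 Real-time, homogeneous cytotoxicity readout: dead-cell DNA staining by CellTox Green in HepG2 monolayers, fluorescence measured at timed intervals up to 40 h of continuous compound exposure.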

Experiment [6] in a line: qHTS RealTime-Glo MT Cell Viability Assay in HepG2 cells - 32 hour (AID 1224877). Further: nearly all actives have a fitted effect of over 55% in size. Further: potency means the concentration at half of the fitted maximal effect. The essentials: (§4)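 HepG2 cells (600/well) were dispensed with RealTime-Glo reagents, incubated 5 h at 37 °C, then treated with compounds in DMSO for up to 40 h. Nonlytic NanoLuc luminescence reflecting viable cells was read at each stated time point.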
Experiment [7] in a line: qHTS RealTime-Glo MT Cell Viability Assay in HEK293 cells - 0 hour (AID 1224880). Further: top concentration of the series differs between compounds; on the % scale 0 is the no-effect control and ±100 the full control effect; nearly all actives have a fitted effect of over 45% in size. The essentials: as §2
Experiment [8] in a line: A CellTox Green Cytotoxicity Assay to monitor cytotoxicity in HEK293 cells - 16 hour (AID 1224888). Further: nearly all actives have a fitted effect of over 35% in size. Further: potency means the concentration at half of the fitted maximal effect. The essentials: as §1
Experiment [9] is described as follows: qHTS RealTime-Glo MT Cell Viability Assay in HepG2 cells - 0 hour (AID 1224889). Further: on the % scale 0 is the no-effect control and ±100 the full control effect; nearly all actives have a fitted effect of over 50% in size. The essentials:
as §4

The nature of experiment [10]: A CellTox Green Cytotoxicity Assay to monitor cytotoxicity in HepG2 cells - 8 hour (AID 1224890). Further: nearly all actives have a fitted effect of over 45% in size. Further: potency means the concentration at half of the fitted maximal effect. The essentials: as §3
Experiment [11] in a line: qHTS assay to identify small molecule antagonists of the estrogen receptor alpha (ER-alpha) signaling pathway using the BG1 cell line in the presence of 0.1 nM 17-beta-estradiol - cell viability counter screen (AID 1259241). Further: on the % scale 0 is the no-effect control and ±100 the full control effect; nearly all actives have a fitted effect of over 40% in size. The essentials: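 VM7Luc4E2, 4,000 cells/well, phenol red-free medium + 10% charcoal-stripped FBS; 24 hr plating; cpd + 0.1 nM E2 final, 22 hr 37C/5% CO2; CellTiter-Fluor 30 min, fluorescence.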

Experiment [12] can be described thus: qHTS assay to identify small molecule antagonists of the androgen receptor (AR) signaling pathway using the MDA cell line in the presence of 0.5 nM R1881 - cell viability counter screen (AID 1259242). Further: nearly all actives have a fitted effect of over 45% in size. Further: potency means the concentration at half of the fitted maximal effect. The essentials:
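Cytotoxicity toward MDA-kb2 cells is measured by CellTiter-Fluor live-cell protease fluorescence after 16 hr compound exposure at 37C in the presence of 0.5 nM R1881 stimulator.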

The nature of experiment [13]: qHTS assay to identify small molecule HDAC inhibitors - cell viability counter screen (AID 1259365). Further: series mostly up to about 92 µM; on the % scale 0 is the no-effect control and ±100 the full control effect; nearly all actives have a fitted effect of over 50% in size. The essentials: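 Luminescence from CellTiter-Glo, developed 30min at room temperature, reports viability of wild-type HCT-116 cells treated 2hr with compounds at 37 C and 5% CO2 after overnight plating.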
Experiment [14] is described as follows: qHTS assay to identify small molecule agonists or antagonists of the thyroid stimulating hormone receptor (TSHR) signaling pathway - wild type cell line counter screen (AID 1259384; calls by dose curve; further: on the % scale 0 is the no-effect control and ±100 the full control effect). The method in brief: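 Wild-type Hek293 cells, 800/well, 18 h at 37C, then compound with Ro20-1724 for 30 min RT. cAMP by HTRF (cAMP-d2/anti-cAMP cryptate), 1 h RT, fluorescence read. 15 concentrations, triplicates.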

Experiment [15] deals with Cytochrome P450 1A2 (Homo sapiens) (UniProt P05177). The experiment can be described thus: Cytochrome P450 Family 1 Subfamily A Member 2 (CYP1A2) small molecule antagonists: luciferase reporter qHTS assay (AID 1671199). Further: nearly all actives have a fitted effect of over 50% in size. Further: potency means the concentration at half of the fitted maximal effect. The essentials:
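Inhibition of CYP1A2 conversion of proluciferin to luciferin, detected by luminescence. Reaction run 1 h at room temperature with NADPH regeneration after brief compound preincubation.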

The target in experiment [16] is Voltage-gated inwardly rectifying potassium channel KCNH2 (Homo sapiens) (UniProt Q12809). The experiment can be described thus: Human Ether-a-go-go-Related Gene (hERG) channel small molecule antagonists: fluorescence cell-based qHTS assay (AID 1671200). Further: nearly all actives have a fitted effect of over 50% in size. Further: potency means the concentration at half of the fitted maximal effect. The method in brief: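 Channel function was assessed by thallium flux. Cells seeded the previous day and kept at 37 C took up FluxOR II dye over 1 h in the dark at room temperature, then sat another 10 min before stimulation.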
Voltage-gated inwardly rectifying potassium channel KCNH2 (Homo sapiens), sequence (Q12809 whole entry, looked up): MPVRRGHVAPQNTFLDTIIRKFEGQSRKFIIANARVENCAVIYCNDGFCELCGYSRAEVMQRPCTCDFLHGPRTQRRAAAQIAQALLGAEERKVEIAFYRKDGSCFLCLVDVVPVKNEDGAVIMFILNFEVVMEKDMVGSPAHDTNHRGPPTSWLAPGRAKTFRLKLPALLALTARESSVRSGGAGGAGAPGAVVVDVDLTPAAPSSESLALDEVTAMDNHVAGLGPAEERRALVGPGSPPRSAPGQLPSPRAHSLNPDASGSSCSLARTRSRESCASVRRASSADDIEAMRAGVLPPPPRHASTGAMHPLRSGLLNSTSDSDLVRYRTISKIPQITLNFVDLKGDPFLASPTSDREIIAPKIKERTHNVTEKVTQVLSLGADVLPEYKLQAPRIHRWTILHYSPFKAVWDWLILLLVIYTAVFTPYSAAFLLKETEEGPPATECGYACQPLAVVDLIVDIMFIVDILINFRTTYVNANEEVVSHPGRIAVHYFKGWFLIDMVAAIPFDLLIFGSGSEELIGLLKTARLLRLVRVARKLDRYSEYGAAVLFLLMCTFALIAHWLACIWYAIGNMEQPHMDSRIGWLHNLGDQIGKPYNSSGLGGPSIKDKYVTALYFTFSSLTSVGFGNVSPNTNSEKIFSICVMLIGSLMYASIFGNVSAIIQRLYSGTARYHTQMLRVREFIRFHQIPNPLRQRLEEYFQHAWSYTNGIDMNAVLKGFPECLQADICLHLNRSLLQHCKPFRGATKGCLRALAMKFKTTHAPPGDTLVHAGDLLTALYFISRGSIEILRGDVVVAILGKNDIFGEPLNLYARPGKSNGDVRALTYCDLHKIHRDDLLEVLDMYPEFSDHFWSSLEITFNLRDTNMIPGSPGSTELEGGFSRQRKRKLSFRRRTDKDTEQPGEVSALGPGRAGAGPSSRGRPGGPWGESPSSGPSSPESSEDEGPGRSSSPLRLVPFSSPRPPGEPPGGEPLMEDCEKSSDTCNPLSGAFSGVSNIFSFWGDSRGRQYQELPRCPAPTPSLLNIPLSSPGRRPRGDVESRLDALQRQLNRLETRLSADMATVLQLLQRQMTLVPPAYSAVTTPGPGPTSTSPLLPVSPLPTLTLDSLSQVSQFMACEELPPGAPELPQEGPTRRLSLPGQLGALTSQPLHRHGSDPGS

The nature of experiment [17]: qHTS assay for small molecule agonists of the p53 signaling pathway (AID 651631; calls by dose curve; further: nearly all actives have a fitted effect of over 15% in size; further: potency means the concentration at half of the fitted maximal effect). The essentials:
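Read-out is beta-lactamase FRET fluorescence measured 2 h after substrate addition at room temperature, in HCT-116 cells with a p53 response element-driven reporter exposed to compounds for 16 h at 37 °C.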

Experiment [18] concerns the target Nuclear receptor subfamily 1 group I member 3 (Homo sapiens) (UniProt Q14994). The experiment can be described thus: qHTS assay to identify small molecule antagonists of the constitutive androstane receptor (CAR) signaling pathway (AID 1224838). Further: on the % scale 0 is the no-effect control and ±100 the full control effect; nearly all actives have a fitted effect of over 40% in size. The essentials: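 Compounds were titrated across 15 concentrations onto HepG2 cells double-stably expressing hCAR and a CYP2B6-2.2kb reporter, together with 50 nM CITCO (final). After 24 h at 37 C, luciferase activity was measured by luminescence.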

Experiment [19] in a line: qHTS assay to identify small molecule antagonists of the sonic hedgehog signaling (Shh) pathway (AID 1259369; calls by dose curve; further: nearly all actives have a fitted effect of over 45% in size; further: potency means the concentration at half of the fitted maximal effect). The essentials:
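Inhibition of Shh signalling is measured as reduced Gli1-response-element firefly luciferase output in an NIH/3T3-derived stable reporter clone stimulated with conditioned medium for 24hr.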

Values joined by “and” are separate entries in the source; they are usually repeats but may differ in a detail not shown here. Identical values can stand only once. Values without a mark were called inactive. Records with an inconclusive call do not appear. Active and inactive are the calls of the source. Unless noted, the call rests on the fitted dose curve; in most records, active means well fitted curve in the direction sought with a large enough effect in the repeat runs; inconclusive means weak or mixed curves; inactive means no such curve, though single readings can be large; an effect the other way counts as inactive or inconclusive.

Cytochrome P450 1A2 (Homo sapiens), sequence (P05177 whole entry, looked up): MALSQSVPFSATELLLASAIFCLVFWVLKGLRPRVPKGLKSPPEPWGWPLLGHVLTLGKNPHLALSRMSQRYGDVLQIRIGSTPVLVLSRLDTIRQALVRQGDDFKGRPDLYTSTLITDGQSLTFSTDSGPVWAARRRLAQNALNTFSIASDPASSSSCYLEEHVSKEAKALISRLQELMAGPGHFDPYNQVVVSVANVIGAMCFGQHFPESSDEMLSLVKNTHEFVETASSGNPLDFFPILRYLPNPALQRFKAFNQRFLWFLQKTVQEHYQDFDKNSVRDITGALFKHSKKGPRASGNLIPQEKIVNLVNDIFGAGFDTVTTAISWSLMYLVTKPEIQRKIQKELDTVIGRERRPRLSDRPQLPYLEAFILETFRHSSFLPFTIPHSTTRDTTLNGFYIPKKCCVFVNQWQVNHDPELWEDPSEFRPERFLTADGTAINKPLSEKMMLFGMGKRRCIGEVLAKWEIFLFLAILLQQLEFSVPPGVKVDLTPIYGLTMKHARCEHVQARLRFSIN
Nuclear receptor subfamily 1 group I member 3 (Homo sapiens), sequence (Q14994 whole entry, looked up): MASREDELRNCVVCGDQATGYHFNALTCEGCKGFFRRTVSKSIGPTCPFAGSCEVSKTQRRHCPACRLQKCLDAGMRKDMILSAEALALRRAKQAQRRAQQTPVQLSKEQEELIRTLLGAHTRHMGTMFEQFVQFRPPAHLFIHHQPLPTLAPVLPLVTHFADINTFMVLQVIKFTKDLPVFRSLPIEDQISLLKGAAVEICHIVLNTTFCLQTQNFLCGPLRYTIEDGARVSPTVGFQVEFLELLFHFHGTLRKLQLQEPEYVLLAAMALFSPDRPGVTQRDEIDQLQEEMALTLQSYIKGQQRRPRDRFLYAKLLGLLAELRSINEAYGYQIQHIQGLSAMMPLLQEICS

As to `Oc1c(I)cc(I)cc1I`, the Potency result in experiment [1], in experiment [2], in experiment [3], in experiment [5], in experiment [6] and in experiment [8] was “inactive” each time. The Potency result in experiment [9], in experiment [10], in [11], in [12] and in [16] was “inactive” throughout. The max response in experiment [4] was -25%. Also, the outcome in [7], in experiment [13] and in experiment [14] was inactive. Moreover, the Potency in experiment [15] is 39.9 µM (active).

Regarding `CCOC(=O)C(O)(c1ccc(Cl)cc1)c1ccc(Cl)cc1`, the Potency in experiment [17] is 27.6 µM (active); in experiment [1] it was 44.1 µM (active) and 43.6 µM (active); in experiment [3], 44.1 µM (active); in experiment [4], 22.1 µM (active) and 34.7 µM (active); in experiment [19], 7.77 µM (active) and 19.3 µM (active); in [15], 40.3 µM (active) and 71 µM (active). In addition, the Potency in experiment [16] is 22.1 µM (active) and 21.9 µM (active). Also, the Potency result in experiment [18], in [2], in experiment [5], in experiment [6], in experiment [8] and in [9] was “inactive” in each case. The Potency result in [10], in experiment [11] and in [12] was “inactive” each time. Besides, the result in experiment [7] and in experiment [13] was inactive.

Regarding `c1ccc2c(c1)Sc1ccccc1N2CC1CN2CCC1CC2` (stereo not given), the Potency entry in experiment [1], in [11] and in [15] was “inactive” each time. Moreover, the Potency was 21.3 µM (active) in experiment [2]; 26.8 µM (active) in experiment [3]; 23.9 µM (active) in experiment [4]; 23.9 µM (active) in experiment [5]; 23.9 µM (active) in experiment [6]; 29.8 µM (active) in [12]. Besides, the values for the Potency in [19] and in [16] were 9.44 µM (active) and 5.35 µM (active), respectively. The compound was classed as inactive in [13] and in experiment [14].

Regarding `OCC(c1ccc(Cl)cc1)c1ccc(Cl)cc1`, the Potency is 49 µM (active) in experiment [1]; 43.6 µM (active) in experiment [3]; 38.9 µM (active) in experiment [4]; 43.6 µM (active) in [5]; 24.5 µM (active) in [8]; 49 µM (active) in [10]. For the same compound, the Potency in [19] is 24.3 µM (active); in [15], 35.6 µM (active); in [16] it was 43.6 µM (active). Further, the compound was classed as inactive in experiment [7], in experiment [13] and in experiment [14]. Further, the Potency result in experiment [9], in experiment [11] and in experiment [12] was “inactive” throughout.

Take `Cc1ccc2nc3sc(=O)sc3nc2c1`: the activity, negative = inhibition in experiment [18] is 67.8% [at 19 µM]. Further, the figures for the activity change, negative = cytotoxic in [2] and in experiment [6] were -11.2% [at 15.8 µM] and -8.61% [at 15.8 µM], respectively. The cytotoxicity increase was -10.2% [at 15.8 µM] in experiment [3], -9.02% [at 15.8 µM] in [5] and -5.93% [at 15.8 µM] in [10]. For the same compound, the max response in [4] was 3.19%. Moreover, the activity change, negative = cytotoxicity in experiment [7] is -3.58% [at 15.8 µM]; in experiment [9], 15.7% [at 15.8 µM]; in experiment [11], 1.06% [at 19 µM]; in experiment [13], 4.09% [at 19 µM]. For the same compound, in experiment [8], the activity change is -2.03% [at 15.8 µM, hits give high values]. Besides, the viability change, negative = cytotoxic in experiment [12] was -14.8% [at 19 µM]. The activity change, negative = inhibition in [19] is -28.1% [at 19 µM]; in experiment [16], 2.68% [at 15.8 µM]. Further, the cAMP activity change in experiment [14] is 3.67% [at 18.9 µM]. Further, the Potency in [15] was 13.5 µM (active).

Consider `CCN(CC)C(=O)Cl`, for which the Potency result in experiment [1], in [18], in experiment [2], in [3], in experiment [5] and in [6] was “inactive” throughout. The Potency entry in experiment [8], in experiment [9], in experiment [10], in experiment [11], in experiment [12] and in [19] was “inactive” throughout. Moreover, the Potency entry in experiment [15] and in experiment [16] was “inactive” each time. Further, the max response in [4] was 13.5%. For the same compound, the call in experiment [7], in experiment [13] and in [14] was inactive.

Regarding `Nc1ccc(Cl)cc1[N+](=O)[O-]`, the Potency result in experiment [17] and in experiment [18] was “inactive” each time.

As for `O=C1C(I)=CC(=C(c2cc(I)c(O)c(I)c2)c2ccccc2C(=O)O)C=C1I`, the Potency result in experiment [18], in experiment [2], in [3], in experiment [5], in experiment [6] and in [8] was “inactive” throughout. The Potency result in [9], in [10], in experiment [11], in experiment [12], in experiment [15] and in [16] was “inactive” in each case. In addition, the max response in experiment [4] was -8.4%. Moreover, the outcome in experiment [7], in [13] and in experiment [14] was inactive.
